The record followed here is PubChem BioAssay.

Assay [1] can be described thus: anti-His antibody binders, primary screen, artefact control for SMM control protein annotation, biochemical, small-molecule microarray, 635 nm fluorescence (AID 1128).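 Further: score merges feature fluorescence with signal-to-noise for each printed compound spot.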 As to conditions: anti-His Alexa647 antibody binding, higher = more signal.
Assay [2] deals with Human papillomavirus type 1a E7 protein (residues 1-88). Description: HPV1a E7 small-molecule binders, primary screen, biochemical, small-molecule microarray, residues 1-88, 635 nm (AID 1129). The note with it: small-molecule microarray binding, fluorescence 635 nm; higher = more signal.
The target of assay [3] is Focal adhesion kinase 1 (Homo sapiens) (UniProt Q05397). As to the kind of experiment: small-molecule microarray binders of FAK, primary screen, biochemical, 635/667 nm fluorescence, BSA, DTT (AID 1130).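 Further: composite of spot emission at 667 nm and signal to noise over triplicate slides.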 The note with it: PTK2 binding, 635 nm fluorescence, higher = more signal.
Sequence of Focal adhesion kinase 1 (Homo sapiens) (Q05397 whole entry, looked up): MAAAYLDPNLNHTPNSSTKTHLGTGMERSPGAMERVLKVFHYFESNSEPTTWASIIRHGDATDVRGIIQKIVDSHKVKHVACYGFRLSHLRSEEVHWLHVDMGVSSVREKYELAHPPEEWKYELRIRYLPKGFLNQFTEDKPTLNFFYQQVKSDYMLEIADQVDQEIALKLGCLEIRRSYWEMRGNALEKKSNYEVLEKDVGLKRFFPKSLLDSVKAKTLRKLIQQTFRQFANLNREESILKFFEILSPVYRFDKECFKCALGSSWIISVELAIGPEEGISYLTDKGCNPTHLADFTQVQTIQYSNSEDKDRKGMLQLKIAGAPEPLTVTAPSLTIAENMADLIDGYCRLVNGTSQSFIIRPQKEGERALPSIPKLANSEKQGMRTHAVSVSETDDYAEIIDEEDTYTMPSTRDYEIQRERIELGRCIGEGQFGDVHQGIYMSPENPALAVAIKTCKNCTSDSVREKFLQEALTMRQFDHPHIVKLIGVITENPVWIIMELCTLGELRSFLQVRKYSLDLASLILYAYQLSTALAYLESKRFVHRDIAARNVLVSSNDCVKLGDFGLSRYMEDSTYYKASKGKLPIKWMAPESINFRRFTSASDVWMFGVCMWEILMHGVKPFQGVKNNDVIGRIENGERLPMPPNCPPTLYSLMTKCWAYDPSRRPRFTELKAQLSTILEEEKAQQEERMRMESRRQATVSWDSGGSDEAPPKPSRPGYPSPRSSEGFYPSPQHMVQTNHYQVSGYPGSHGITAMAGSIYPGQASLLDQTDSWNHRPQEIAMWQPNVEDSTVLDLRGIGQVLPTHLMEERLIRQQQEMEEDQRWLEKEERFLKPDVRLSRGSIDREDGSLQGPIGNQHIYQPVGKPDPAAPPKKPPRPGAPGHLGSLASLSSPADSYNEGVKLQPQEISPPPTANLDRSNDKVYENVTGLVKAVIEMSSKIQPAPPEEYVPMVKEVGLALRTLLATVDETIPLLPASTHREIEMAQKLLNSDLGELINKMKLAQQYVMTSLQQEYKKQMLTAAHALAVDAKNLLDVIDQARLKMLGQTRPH
For assay [4], the system named is Fibrinogen (Alexa647-labelled). As to the kind of experiment: fibrinogen binders on compound microarrays, profiling panel, artefact control for SMM control-protein annotation, biochemical, small-molecule microarray, 635/667 nm fluorescence (AID 1131).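 Further: z-score merges 667 nm fluorescence with per-spot signal-to-noise over triplicate slides.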 As to conditions: fibrinogen-A647 binding fluorescence, higher = more signal.
Assay [5] has as its target Follistatin (Homo sapiens) (UniProt P19883). As to the kind of experiment: follistatin binders on small-molecule microarrays, primary screen, biochemical, small-molecule microarray, 635/667 nm fluorescence (AID 1132). The note with it: FST binding, 635 nm fluorescence, higher = more signal.
In assay [6] the target is Fibroblast growth factor 2 (Homo sapiens) (UniProt P09038). As to the kind of experiment: FGF2 binders on small-molecule microarrays, primary screen, biochemical, small-molecule microarray, 635/667 nm fluorescence (AID 1133). The note with it: small-molecule microarray binding, FGF2, fluorescence 635/667; higher = more signal.
Sequence of Fibroblast growth factor 2 (Homo sapiens) (P09038 whole entry, looked up): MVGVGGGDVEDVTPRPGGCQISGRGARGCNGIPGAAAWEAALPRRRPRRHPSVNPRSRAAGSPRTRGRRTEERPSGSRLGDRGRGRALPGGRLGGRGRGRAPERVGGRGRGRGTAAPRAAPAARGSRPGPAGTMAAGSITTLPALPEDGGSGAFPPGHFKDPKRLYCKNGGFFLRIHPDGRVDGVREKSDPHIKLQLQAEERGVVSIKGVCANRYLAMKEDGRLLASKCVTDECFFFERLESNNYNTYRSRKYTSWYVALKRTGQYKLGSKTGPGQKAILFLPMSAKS
The nature of assay [7]: mitochondrial membrane potential change in A549 cells, profiling panel, cell-based, JC-1 fluorescence, basal, 24 h, 100 nL (AID 1138).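 Further: A549 lung adenocarcinoma cells under basal conditions with no added stimulus; test concentration not given here.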 The note with it: higher = more signal.
For another assay, the system named is Lefty1. As to the kind of experiment: Lefty1 binders on small-molecule microarrays, primary screen, biochemical, small-molecule microarray, 635/667 nm fluorescence (AID 1139). As to conditions: small-molecule microarray binding, fluorescence 635/667; higher = more signal.
Assay [8] relates to wheat germ agglutinin (Triticum aestivum), Alexa647-labelled. Description: wheat germ agglutinin binders on compound microarrays, profiling panel, artefact control for SMM control-protein annotation, biochemical, small-molecule microarray, 635/667 nm fluorescence (AID 1140).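 Further: score merges 667 nm feature emission with signal to noise over triplicate slides.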 The note with it: WGA-A647 binding, 635 nm fluorescence, higher = more signal.
Assay [9] deals with Luciferin 4-monooxygenase (Photinus pyralis) (UniProt P08659). As to the kind of experiment: firefly luciferase enzyme inhibitors, primary screen, biochemical, luminescence, purified enzyme, 2006 set (AID 1141).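 Further: cell-free assay with purified firefly luciferase at 100 ng per well in PBS; test concentration not given here.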 The note with it: SteadyGlo luminescence, 30 min, higher = more signal, called active from +8 up or from −8 down.
Sequence of Luciferin 4-monooxygenase (Photinus pyralis) (P08659 whole entry, looked up): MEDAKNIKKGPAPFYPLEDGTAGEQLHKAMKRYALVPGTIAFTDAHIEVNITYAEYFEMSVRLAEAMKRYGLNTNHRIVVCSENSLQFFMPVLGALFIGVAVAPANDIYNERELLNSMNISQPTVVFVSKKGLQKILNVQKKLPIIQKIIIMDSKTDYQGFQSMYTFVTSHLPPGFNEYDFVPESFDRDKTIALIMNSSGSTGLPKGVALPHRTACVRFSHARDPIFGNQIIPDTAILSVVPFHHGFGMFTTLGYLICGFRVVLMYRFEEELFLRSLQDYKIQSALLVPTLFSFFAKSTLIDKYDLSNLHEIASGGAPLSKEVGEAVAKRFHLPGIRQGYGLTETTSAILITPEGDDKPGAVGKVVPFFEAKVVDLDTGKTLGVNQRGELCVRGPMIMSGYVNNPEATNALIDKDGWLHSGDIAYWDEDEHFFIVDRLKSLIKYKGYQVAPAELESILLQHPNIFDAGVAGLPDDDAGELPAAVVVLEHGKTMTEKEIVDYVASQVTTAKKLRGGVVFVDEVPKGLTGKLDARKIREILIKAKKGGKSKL
Assay [10] has as its system Wnt5a (protein binding on small-molecule microarray). Description: Wnt5a binders on small-molecule microarray, primary screen, biophysical, 635/667 nm fluorescence (AID 1142).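 Further: fluorescence read at 667 nm with signal to noise per printed feature.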 As to conditions: 635 nm fluorescence, higher = more signal.
Assay [11] can be described thus: cell viability in Huh7 cells, primary screen, cytotoxicity control for HCV replication inhibitor project, CellTiter-Glo luminescence, basal, 48 h (AID 1143).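 Further: Huh7 hepatoma cells carrying a hepatitis C replication reporter with no stimulus; test concentration not given here.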 The note with it: Huh7 HCV replicon, higher = more signal, called active from +8 up or from −8 down.
Assay [12] in a line: P. aeruginosa biofilm formation inhibitors, primary screen, PAO1 strain, BacTiter-Glo luminescence, LB-PBS (AID 1144). As to conditions: 12 h, higher = more signal.
Assay [13] in a line: CREB reporter modulators without forskolin, primary screen, cell-based, PC12, CRE-LacZ reporter, unstimulated (AID 1145). The note with it: no forskolin, luminescence, 4.5 h, higher = more signal, called active from +8 up or from −8 down.
Assay [14] in a line: CREB reporter modulators under forskolin, primary screen, cell-based, PC12, CRE-LacZ reporter, forskolin-stimulated (AID 1146).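 Further: PC12 cells with 6xCRE LacZ reporter stimulated by forskolin 10 µM; beta-galactosidase reporter signal reflecting CREB driven transcription.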 As to conditions: luminescence, 4.5 h, higher = more signal, called active from +8 up or from −8 down.
In assay [15] the target is Streptavidin (Streptomyces avidinii) (UniProt P22629). Description: streptavidin binders on small-molecule microarray, primary screen, artefact control for SMM compound annotation, biophysical, 635/667 nm fluorescence (AID 1147).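 Further: signal reflects streptavidin binding to arrayed compounds as a control protein.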 As to conditions: streptavidin binding, higher = more signal.
Sequence of Streptavidin (Streptomyces avidinii) (P22629 whole entry, looked up): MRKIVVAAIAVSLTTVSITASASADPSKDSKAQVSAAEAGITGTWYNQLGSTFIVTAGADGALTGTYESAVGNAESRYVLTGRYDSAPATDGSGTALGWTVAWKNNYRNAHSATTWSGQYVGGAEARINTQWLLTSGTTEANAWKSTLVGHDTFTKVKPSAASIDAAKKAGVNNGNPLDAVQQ
Assay [16] is described as follows: small-molecule binders of probe aInhba, primary screen, biochemical, small-molecule microarray, 635/667 nm fluorescence (AID 1148).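 Further: score merges 667nm spot fluorescence with signal-to-noise for antibody binding to printed compounds.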 As to conditions: higher = more signal.
Assay [17] concerns the target Torsin-1A (Homo sapiens) (UniProt O14656). As to the kind of experiment: torsin A binders from cell lysate, primary screen, small-molecule microarray, wild-type, 635/667 nm (AID 1149). The note with it: COS7 hTOR1A-WT lysate, 635 nm fluorescence, higher = more signal.
Assay [18] shares this target. As to the kind of experiment: small-molecule binders of mutant TOR1A in lysate, primary screen, cell lysate, small-molecule microarray, COS7 lysate, 635/667 nm fluorescence (AID 1150).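 Further: score pools 667 nm emission and signal to noise measuring lysate protein binding.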 As to conditions: COS7 hTOR1A mutant lysate, 635 nm fluorescence, higher = more signal.
Assay [19] concerns Sonic hedgehog protein (Shh). Description: small-molecule binders of Shh protein, primary screen, biochemical, small-molecule microarray, 635/667 nm fluorescence (AID 1151).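 Further: Shh protein binding to compounds spotted on small-molecule microarray slides; score combines spot fluorescence intensity with signal-to-noise across triplicate slides.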 The note with it: small-molecule microarray binding, 635 nm fluorescence; higher = more signal.

Activity calls are given as the source filed them. Unless noted, how the calls were made is not given here.

Sequence of Follistatin (Homo sapiens) (P19883 whole entry, looked up): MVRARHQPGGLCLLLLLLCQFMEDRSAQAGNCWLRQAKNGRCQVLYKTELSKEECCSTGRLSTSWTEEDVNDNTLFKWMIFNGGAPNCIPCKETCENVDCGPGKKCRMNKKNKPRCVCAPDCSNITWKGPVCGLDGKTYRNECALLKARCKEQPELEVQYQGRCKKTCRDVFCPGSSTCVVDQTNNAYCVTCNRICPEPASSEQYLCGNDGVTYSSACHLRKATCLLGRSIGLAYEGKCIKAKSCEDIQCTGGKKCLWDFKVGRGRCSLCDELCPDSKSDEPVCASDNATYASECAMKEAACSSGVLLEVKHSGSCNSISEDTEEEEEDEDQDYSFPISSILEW
Sequence of Torsin-1A (Homo sapiens) (O14656 whole entry, looked up): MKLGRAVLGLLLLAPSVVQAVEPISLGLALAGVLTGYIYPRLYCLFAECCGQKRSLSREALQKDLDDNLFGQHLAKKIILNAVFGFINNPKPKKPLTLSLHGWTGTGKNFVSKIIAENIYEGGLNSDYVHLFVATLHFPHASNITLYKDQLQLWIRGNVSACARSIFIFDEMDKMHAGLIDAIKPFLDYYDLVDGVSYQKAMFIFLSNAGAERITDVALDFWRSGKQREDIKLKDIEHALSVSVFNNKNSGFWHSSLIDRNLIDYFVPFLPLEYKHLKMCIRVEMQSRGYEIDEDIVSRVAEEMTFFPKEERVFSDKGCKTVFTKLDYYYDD

Turning to `CCCCN1CC=CC23O[C@@H]4C=CCOC(=O)[C@@H]4[C@H]2C(=O)N(C(CO)C(C)C)[C@@H]3C1=O` (stereo not given in full), the composite z-score in assay [1] is -1.13; in [2] it was -0.663; in [3], -0.813; in [4] it was -0.328; in [5] it was 0.389; in assay [6], 0.126. Besides, the composite z-score with Lefty1 was -0.12; in assay [8] it was -0.708; in assay [10], -0.0661; in assay [15] it was -0.507; in assay [16], -0.34; in the assay with Torsin-1A (Homo sapiens) [17], -0.241. In addition, the composite z-score was -0.436 with Torsin-1A (Homo sapiens) [18] and 0.605 in [19]. Moreover, the z-score in assay [7] is 0.406; in assay [9], -0.606 (inactive); in assay [11], 0.233 (inactive); in [12], 0.946 (inactive); in assay [13], 0.463 (inactive); in [14] it was 0.547 (inactive).
In the case of `O=C1N(CCS(=O)(=O)c2ccccc2)c2ccccc2[C@@H]2OC(c3ccc(OCCCO)cc3)=N[C@]12CCS(=O)(=O)c1ccccc1`, the composite z-score in assay [1] stood at 0.7; in assay [2], 1.2; in [3], 0.575; in assay [4] it was 0.922; in assay [5], 1.38; in assay [6], 1.5. Moreover, the composite z-score with Lefty1 stood at 0.553; in assay [8], 0.465; in assay [10], 0.277; in [15], 1.12; in [16], 0.103; in the assay with Torsin-1A (Homo sapiens) [17] it was 0.741. Further, the composite z-score turned out to be 1.43 with Torsin-1A (Homo sapiens) [18] and 1.3 in assay [19]. The z-score in [7] is -1.59; in [9] it was -3.78 (inactive); in [11], -1.35 (inactive); in [12], 0.647 (inactive); in assay [13], 2.41 (inactive); in assay [14], 0.103 (inactive).
Regarding `CC(C)(C)N1CC=CC23O[C@@H]4/C=C\CCCOC(=O)C4[C@H]2C(=O)N(CCCCCCO)[C@@H]3C1=O` (stereo not given in full), the composite z-score in assay [1] was 3.08; in [2] it was -0.444; in assay [3], -0.639; in [4], -1.01; in assay [5], -0.93; in [6], -0.502. Moreover, the composite z-score in the assay with Lefty1 was -1.11; in assay [8], 0.0119; in assay [10] it was -0.731; in assay [15], -1; in assay [16] it was -0.0719; with Torsin-1A (Homo sapiens) [17] it was 0.467. In addition, the composite z-score with Torsin-1A (Homo sapiens) [18] is 0.488; in assay [19], -0.22. Besides, the z-score in assay [7] is 1.2; in assay [9], -0.854 (inactive); in assay [11], -0.0711 (inactive); in assay [12], -1.95 (inactive); in [13] it was -0.224 (inactive); in assay [14], -0.739 (inactive).
As to `COC(=O)C1(CC(C)C)C=C2C(=C(C(C)C)C(=O)C2C)CN1` (stereo not given), the composite z-score was 0.928 in assay [1]; -1.05 in [2]; 0.208 in assay [3]; -0.653 in [4]; -1.04 in [5]; -0.688 in assay [6]. The composite z-score with Lefty1 is -0.746; in [8] it was 0.323; in [10], -0.187; in assay [15], -0.469; in [16] it was -0.0791; with Torsin-1A (Homo sapiens) [17], -0.742. For the same compound, the values for the composite z-score (with Torsin-1A (Homo sapiens) [18]; in assay [19]) were -0.15 and -0.702, respectively. Also, the z-score in assay [7] is 0.44; in [9] it was 1.66 (inactive); in [11] it was 0.254 (inactive); in [12] it was 0.825 (inactive); in assay [13] it was 1.34 (inactive); in assay [14], -0.872 (inactive).
With `CCCCC(O)C1C=CC2C(=O)N(C)C(=O)C2N1Nc1ccccc1` (stereo not given), the composite z-score in [1] was 1.86; in assay [2], 0.603; in assay [3], 0.383; in [4] it was 0.416; in assay [5] it was 0.0471; in assay [6], -0.614. Moreover, the composite z-score was -0.291 in the assay on Lefty1; 0.0187 in assay [8]; 0.0991 in assay [10]; 0.264 in assay [15]; 0.106 in assay [16]; 0.29 with Torsin-1A (Homo sapiens) [17]. Moreover, the figures for the composite z-score (with Torsin-1A (Homo sapiens) [18]; in assay [19]) were 0.0531 and -0.768, respectively. Also, the z-score in [7] is -0.771; in assay [9], 0.16 (inactive); in assay [11] it was 0.898 (inactive); in [12], -0.556 (inactive); in [13], -0.14 (inactive); in assay [14], 0.721 (inactive).
